Source: PubChem BioAssay (NCI)
“And” between values parts separate entries of the source, which are not always exact repeats. Equal entries are not always repeated. The panel holds about 79,000 compounds, 15% with a hit somewhere; the sample as a whole holds those more often. Unmarked numbers belong to inactive results. The source made the active and inactive calls. Rule as the data show it: active = growth inhibition above about 70%; inactive = the rest.

What was measured:
[1] = NCI Yeast Anticancer Drug Screen. Data for the rad50 strain (AID 155);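 also: 0% = growth of vehicle-only cultures of the same strain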; conditions: S. cerevisiae rad50 strain growth inhibition, hits give high values; at 50.0 µM unless noted
Summary of the method: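 Readout: growth inhibition relative to vehicle-treated cultures. Compound exposure was carried out in a genetically defined yeast strain deficient in DNA damage repair.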

[2] = NCI Yeast Anticancer Drug Screen. Data for the mec2-1 strain (AID 157); conditions: S. cerevisiae mec2-1 strain, hits give high values; at 50.0 µM unless noted
Summary of the method: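 Strain: mec2-1 (DNA repair/cell cycle alteration). Compound exposure, then growth measured; inhibition expressed relative to vehicle.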

[3] = NCI Yeast Anticancer Drug Screen. Data for the sgs1 mgt1 strain (AID 161);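 also: 0% = growth of cultures given vehicle only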; conditions: S. cerevisiae sgs1 mgt1 strain, hits give high values; at 50.0 µM unless noted
Summary of the method: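 Read-out: growth inhibition vs vehicle controls. Cells: mutant yeast strain deficient in DNA damage repair.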

[4] = NCI Yeast Anticancer Drug Screen. Data for the cln2 rad14 strain (AID 165);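 also: 0% = growth equal to vehicle treated cultures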; conditions: S. cerevisiae cln2 rad14 strain, hits give high values; at 50.0 µM unless noted
Summary of the method: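 Compounds are applied to the cln2 rad14 yeast strain, and growth is then compared with that of vehicle-treated cultures to give inhibition.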

[5] = NCI Yeast Anticancer Drug Screen. Data for the bub3 strain (AID 167); conditions: S. cerevisiae bub3 mutant strain, hits give high values; at 50.0 µM unless noted
Summary of the method: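 Readout: yeast growth inhibition, expressed relative to vehicle-only wells. The test organism is a mutant strain from a panel with lesions in DNA repair or checkpoint genes.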

[6] = NCI Yeast Anticancer Drug Screen. Data for the mlh1 rad18 strain (AID 175); conditions: S. cerevisiae mlh1 rad18 strain growth inhibition, hits give high values; at 50.0 µM unless noted
Summary of the method: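 Read-out is yeast growth inhibition, calculated against vehicle-only controls. The compound was applied to a strain engineered with DNA damage repair alterations.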

Row | Compound | growth inhibition [1] | growth inhibition [2] | growth inhibition [3] | growth inhibition [4] | growth inhibition [5] | growth inhibition [6]
1 | COc1ccc(C(c2cc3c(cc2O)OCO3)N2CCN(C(c3ccc(OC)c(OC)c3)c3cc4c(cc3O)OCO4)CC2)cc1OC (stereo not given) | -3% | 1.05% | 1.6% | 17.4% | 2.2% | -17.1%
2 | O=C1NN(C(=O)c2ccccc2)C(c2ccccc2[N+](=O)[O-])c2c1c1ccccc1n2C(=O)c1ccccc1 (stereo not given) | 28.9% | 5.65% | 5.2% | -23.4% | -4.05% | 14.9%
3 | ON=C1CCC(c2ccccc2)CC1 (stereo not given) | -21.3% | -24% | 13.8% | -24.2% | 2.85% | -9.6%
4 | O=C1c2cc3c(cc2CC12Cc1cc4c(cc1C2=O)CCC4)CCCC3 (stereo not given) | 6.45% | -52.5% | 1.45% | -29.1% | 0.35% | -22.5%
5 | COc1cc(O)c(C(=O)/C=C/c2ccccc2)c(OC)c1 | 1.05% | -12.1% | 27.1% | 15.6% | 15.1% | -21.4%
6 | COc1ccccc1-n1c(=O)c(N=Nc2ccc(Br)cc2)c(O)n(-c2ccccc2C)c1=S | 49.1% | 0.85% | 44.7% | -11.1% | -2.45% | 17.6%
7 | CCCCN(Cc1ccccc1)C(=S)Nc1ccccc1 | 17.4% | 47.8% | 64.4% | 1.85% | 63.5% | 67.3%
8 | O=[N+]([O-])c1ccccc1/C=C/c1ccccn1 | 2.4% | 2.35% | -3.55% | 20% | 41.3% | 21.1%
9 | COC(=O)C(CCSC)NC(=O)C1CSC(C)(C)N1C=O (stereo not given) | 0.65% | 0.2% | 39.2% | -1.85% | 44.5% | -1.85%
10 | CC1(CO)COC(C)(C)OC1 | 16.1% | 5.85% | 7.1% | 29.2% | 2.75% | 13.6%
11 | Nc1nc(Cl)cc(NCCCCCCCCNc2cc(Cl)nc(N)n2)n1 | -2.3% | -1.65% | -7.35% | -7.8% | -3.95% | -3.55%
12 | O=S(=O)(Nc1cccc(O)c1)c1ccccc1 | 6% | -12.1% | 6.8% | 14.7% | 3% | 13.2%
13 | CCOC(=O)c1cnc(NN)[nH]c1=O | -5.3% | -4.9% | -10.6% | -46.4% | -13.8% | -4.65%
14 | Cn1c2ccccc2c(=O)c2[nH]c3ccccc3c21 | 77.1% (active) | 78.5% (active) | 84.2% (active) | 63.5% | 83.3% (active) | 76.8% (active)
15 | O=C(O)C1(O)CCCCC1 | -4.85% and 6.9% | -2.45% and 9% | -7.35% and -1.65% | -21.2% and 16.4% | -7.2% and 19.6% | 6.65% and -7.05%
16 | COc1ccc(-c2oc(=O)cc(-c3ccccc3)c2-c2ccccc2)cc1 | 22.6% | -11.6% | 16.2% | 4.2% | -3.55% | 14.7%
17 | CC(=O)OCC(C)O (stereo not given) | 28% | -9.7% | 14.3% | -0.3% | 1.2% | 2%
18 | Cc1ccc(S(=O)(=O)OCC2C3C=CC(C4C=CC43)C2COS(=O)(=O)c2ccc(C)cc2)cc1 (stereo not given) | -4.25% | -0.65% | -10% | -25.3% | 11.8% | -0.4%
19 | CC1Cc2c(n[nH]c2CC2CC(=O)NC(=O)C2)C(C)C1 (stereo not given) | 8.6% | -2.35% | 4% | -15.7% | 29.4% | 17.8%
20 | CC1CC(C)NC(=S)N1 (stereo not given) | -16.6% | -3.9% | -9.85% | 16.7% | 3.25% | -5.95%
